# Results published in PubChem BioAssay.
# Records with an inconclusive call do not appear. Activity calls are given as the source filed them. Cut-off read from the data, not from the text of the source, unless noted: active = percent of DMSO control GFP below about 86%; inactive = the rest, inconclusive results apart.
# Legend:
# [1] = yeast TOR pathway RPL19A-GFP modulators, primary screen, cell-based, S. cerevisiae, multiplex flow cytometry (AID 1862);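 note: lower values mimic rapamycin by blocking the RPL19A rise seen in DMSO cells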; conditions: S. cerevisiae RPL19A-GFP strain, flow cytometry fluorescence, 3 h; at 10 µM; stronger effect = lower value
# [2] = modulators of MEP2-GFP levels in yeast, primary screen, S. cerevisiae, multiplex flow cytometry (AID 1867;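 active = GFP response, as percent of the DMSO control, above the screen-wide mean plus 3 SD, about 139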;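 note: median GFP channel fluorescence of barcode-gated MEP2-GFP cells measured by flow cytometry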); conditions: S. cerevisiae MEP2-GFP strain, 3 h, at 10 µM, stronger effect = higher value, 100% means same as DMSO wells
# [3] = modulators of CIT2-GFP expression in yeast, primary screen, S. cerevisiae, GFP fusion, multiplex flow cytometry (AID 1870;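 active = percent response above a set limit, the screen-wide mean plus 3 SD, cut at about 130% in these data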;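 note: barcoded CIT2-GFP strain pooled with four other GFP strains with rapamycin as positive control; median GFP fluorescence per well over plate mean of DMSO wells so 100% = DMSO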); conditions: 3 h, at 10 µM, stronger effect = higher value
# [4] = modulators of LAP4-GFP expression in yeast, primary screen, S. cerevisiae, multiplex flow cytometry (AID 1873;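 active = GFP signal, as percent of the solvent control, above the screen mean plus 3 SD, about 149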); conditions: 3 h, at 10 µM, stronger effect = higher value
# [5] = modulators of AGP1-GFP expression in yeast TOR pathway, primary screen, cell-based, multiplex flow cytometry, S. cerevisiae (AID 1887;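 active = GFP signal above the screen-wide mean plus 3 SD, that is over about 124.5% of the solvent control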;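 note: AGP1-GFP fusion strain of S. cerevisiae within a five-strain barcoded multiplex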); conditions: 3 h, at 10 µM, stronger effect = higher value
# [6] = inhibitors of CD8+ T cell-vesicle binding, pilot screen, LFA-1/ICAM-1 modulator project, MLPCN validation set, flow cytometry (AID 2523;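 active = response below a set limit, under 55% cells CD8-positive and vesicle-bound, and CD8 cells' 90th-percentile brightness under 279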;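 for vesicle binding response: mean PE anti-B7-1 fluorescence of CD8+ cells relative to row control; 100% = QL9-loaded vesicles with DMSO vehicle in the same plate row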); conditions: 2C mouse CD8+ T cells, at 7 µM, stronger effect = lower value; double positive events: measured here: CD8+/vesicle+ event percentage
# [7] = biological target: Integrin beta-1 (Homo sapiens) + Integrin alpha-4 (Homo sapiens) (UniProt P13612+P05556); experiment: inhibition of HUTS-21 binding to VLA-4, pilot screen, VLA-4 allosteric modulator project, U937 cells, HUTS-21 mAb, flow cytometry, validation set (AID 2674;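 active = inhibition above 50%, about 3 SD of the validation set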;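 note: antibody binding induced by the VLA-4 ligand LDV present at three times its Kd; 0% = LDV ligand with antibody and no compound and 100% = antibody without LDV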); conditions: HUTS-21 LIBS mAb binding, at 6.7 µM, stronger effect = higher value, binding induced by LDV ligand
# Integrin beta-1 (Homo sapiens) + Integrin alpha-4 (Homo sapiens), sequence (P05556 whole entry, looked up): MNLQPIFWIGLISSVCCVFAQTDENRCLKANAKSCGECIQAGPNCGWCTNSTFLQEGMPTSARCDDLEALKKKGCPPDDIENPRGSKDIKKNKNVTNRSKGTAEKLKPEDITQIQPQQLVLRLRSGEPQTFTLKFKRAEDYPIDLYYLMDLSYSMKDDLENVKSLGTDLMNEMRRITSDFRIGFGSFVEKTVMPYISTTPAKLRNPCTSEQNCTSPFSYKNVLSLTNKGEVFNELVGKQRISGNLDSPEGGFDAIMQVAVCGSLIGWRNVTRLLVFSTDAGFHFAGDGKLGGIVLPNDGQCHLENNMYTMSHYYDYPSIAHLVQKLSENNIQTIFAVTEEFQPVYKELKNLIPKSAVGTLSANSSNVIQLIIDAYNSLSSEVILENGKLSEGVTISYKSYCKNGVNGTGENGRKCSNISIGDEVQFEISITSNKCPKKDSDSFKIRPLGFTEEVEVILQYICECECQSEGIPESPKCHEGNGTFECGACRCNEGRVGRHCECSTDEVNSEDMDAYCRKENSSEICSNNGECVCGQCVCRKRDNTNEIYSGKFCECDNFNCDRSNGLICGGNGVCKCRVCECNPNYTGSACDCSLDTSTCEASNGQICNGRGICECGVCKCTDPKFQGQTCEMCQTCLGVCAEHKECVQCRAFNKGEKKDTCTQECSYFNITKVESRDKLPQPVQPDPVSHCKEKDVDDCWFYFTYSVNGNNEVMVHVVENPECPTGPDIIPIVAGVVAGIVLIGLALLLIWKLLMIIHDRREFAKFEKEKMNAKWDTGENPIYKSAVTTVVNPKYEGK
# Integrin beta-1 (Homo sapiens) + Integrin alpha-4 (Homo sapiens), sequence (P13612 whole entry, looked up): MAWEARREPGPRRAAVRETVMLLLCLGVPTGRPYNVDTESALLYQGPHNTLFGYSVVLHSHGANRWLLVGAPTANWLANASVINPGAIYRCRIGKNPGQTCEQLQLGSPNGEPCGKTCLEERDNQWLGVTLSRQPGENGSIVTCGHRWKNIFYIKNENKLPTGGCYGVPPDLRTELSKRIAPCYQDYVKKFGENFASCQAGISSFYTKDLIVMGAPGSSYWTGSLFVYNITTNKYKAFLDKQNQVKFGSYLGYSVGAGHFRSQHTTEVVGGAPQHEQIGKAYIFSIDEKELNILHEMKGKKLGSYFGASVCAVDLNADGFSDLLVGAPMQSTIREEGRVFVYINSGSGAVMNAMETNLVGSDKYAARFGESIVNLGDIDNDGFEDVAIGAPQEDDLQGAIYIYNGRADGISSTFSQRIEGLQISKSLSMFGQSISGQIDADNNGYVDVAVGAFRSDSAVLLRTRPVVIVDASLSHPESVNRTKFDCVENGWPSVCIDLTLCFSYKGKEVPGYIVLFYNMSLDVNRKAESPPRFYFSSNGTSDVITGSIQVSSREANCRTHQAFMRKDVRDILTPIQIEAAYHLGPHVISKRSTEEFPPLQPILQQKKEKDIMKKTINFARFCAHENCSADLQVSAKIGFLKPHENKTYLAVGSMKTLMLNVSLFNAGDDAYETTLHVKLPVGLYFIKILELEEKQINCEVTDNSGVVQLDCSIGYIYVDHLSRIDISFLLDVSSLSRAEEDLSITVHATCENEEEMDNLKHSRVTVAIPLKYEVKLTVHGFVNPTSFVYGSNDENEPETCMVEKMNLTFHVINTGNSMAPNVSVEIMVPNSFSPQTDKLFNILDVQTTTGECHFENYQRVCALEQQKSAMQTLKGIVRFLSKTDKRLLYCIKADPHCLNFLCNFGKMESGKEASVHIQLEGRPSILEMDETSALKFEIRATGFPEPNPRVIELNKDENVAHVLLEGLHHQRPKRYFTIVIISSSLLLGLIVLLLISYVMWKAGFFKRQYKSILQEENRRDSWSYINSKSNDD
# [8] = superoxide lowering in aged yeast cells, pilot screen, validation compound set (AID 2706;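 active = superoxide response below 65% of plate, a cut near 3 SD across the whole screen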;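 note: yeast exposed to compound for one week at 30 degrees C before staining; 100% = mean of all compound wells on the same plate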); conditions: S. cerevisiae aging, superoxide DHE fluorescence; at 10 µM; stronger effect = lower value
# [9] = biological target: Beta-adrenergic receptor kinase 1 (Homo sapiens) (UniProt P25098); experiment: GRK2 binders displacing RNA aptamer, biochemical, validation, human GRK2, bead flow cytometry (AID 488806;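 active = aptamer binding inhibition above 30%, about 3 SD of noise from non-fluorescent compounds; inactive = inhibition at or below 30%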); conditions: bead-bound GRK2, FAM-aptamer displacement, at 10 µM, stronger effect = higher value
# Beta-adrenergic receptor kinase 1 (Homo sapiens), sequence (P25098 whole entry, looked up): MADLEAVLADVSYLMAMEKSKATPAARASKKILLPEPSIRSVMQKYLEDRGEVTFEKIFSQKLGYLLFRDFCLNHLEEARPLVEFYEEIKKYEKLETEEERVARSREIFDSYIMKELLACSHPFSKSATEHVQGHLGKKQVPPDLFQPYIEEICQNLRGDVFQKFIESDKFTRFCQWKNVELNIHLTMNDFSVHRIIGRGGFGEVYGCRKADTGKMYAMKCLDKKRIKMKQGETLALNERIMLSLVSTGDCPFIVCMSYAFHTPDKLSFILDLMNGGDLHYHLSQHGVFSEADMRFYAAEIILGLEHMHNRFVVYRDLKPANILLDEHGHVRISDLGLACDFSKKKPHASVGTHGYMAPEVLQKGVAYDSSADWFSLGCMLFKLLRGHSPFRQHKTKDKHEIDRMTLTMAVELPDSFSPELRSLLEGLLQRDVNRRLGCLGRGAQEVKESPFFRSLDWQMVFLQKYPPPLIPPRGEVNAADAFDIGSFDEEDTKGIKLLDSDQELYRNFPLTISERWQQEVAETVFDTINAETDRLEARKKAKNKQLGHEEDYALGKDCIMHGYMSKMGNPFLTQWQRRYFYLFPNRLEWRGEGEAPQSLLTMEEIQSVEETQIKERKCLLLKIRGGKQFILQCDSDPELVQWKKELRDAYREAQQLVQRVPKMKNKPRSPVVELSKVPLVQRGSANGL
# [10] = biological target: Beta-2 adrenergic receptor (Homo sapiens) (UniProt P07550); experiment: beta2AR agonists driving receptor internalization, pilot screen, cell-based, FAP fluorogen, flow cytometry, validation set (AID 504459;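 active = percent response above 42, roughly 3 SD of non-fluorescent test compounds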;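 note: agonist-driven loss of surface beta2AR via internalization measured by FAP dye flow cytometry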); conditions: Am2.2-beta2AR cells, FAP surface receptor flow cytometry; at 10 µM; stronger effect = higher value
# Beta-2 adrenergic receptor (Homo sapiens), sequence (P07550 whole entry, looked up): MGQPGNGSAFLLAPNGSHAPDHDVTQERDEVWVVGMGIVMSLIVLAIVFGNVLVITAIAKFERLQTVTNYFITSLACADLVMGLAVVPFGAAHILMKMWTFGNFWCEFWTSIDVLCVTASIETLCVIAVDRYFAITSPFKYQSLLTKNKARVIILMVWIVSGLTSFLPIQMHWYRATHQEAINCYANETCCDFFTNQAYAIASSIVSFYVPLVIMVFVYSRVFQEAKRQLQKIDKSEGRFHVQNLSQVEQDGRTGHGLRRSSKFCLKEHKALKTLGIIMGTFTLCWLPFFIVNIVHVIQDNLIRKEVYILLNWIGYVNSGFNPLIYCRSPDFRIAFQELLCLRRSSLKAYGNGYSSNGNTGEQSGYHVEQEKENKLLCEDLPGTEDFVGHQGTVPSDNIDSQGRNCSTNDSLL
# [11] = biological target: AP-2 complex subunit beta (Homo sapiens) (UniProt P63010); experiment: inhibitors of arrestin peptide binding to AP2, pilot screen, biochemical, validation set, GST-AP2 beads, flow cytometry (AID 504541;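 active = inhibition above 54%, about 3 SD of non-fluorescent compounds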;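 note: AP2 carries R879A mutation and is captured from E. coli lysate; bead-bound FITC arrestin peptide fluorescence measuring arrestin peptide binding to AP2; 0% = DMSO wells and 100% = excess unlabeled arrestin peptide control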); conditions: FITC arrestin peptide, at 10 µM, stronger effect = higher value, AP2 beta2 appendage fragment, R879A mutant
# AP-2 complex subunit beta (Homo sapiens), sequence (P63010 whole entry, looked up, the tested form may be a part, one chain of several): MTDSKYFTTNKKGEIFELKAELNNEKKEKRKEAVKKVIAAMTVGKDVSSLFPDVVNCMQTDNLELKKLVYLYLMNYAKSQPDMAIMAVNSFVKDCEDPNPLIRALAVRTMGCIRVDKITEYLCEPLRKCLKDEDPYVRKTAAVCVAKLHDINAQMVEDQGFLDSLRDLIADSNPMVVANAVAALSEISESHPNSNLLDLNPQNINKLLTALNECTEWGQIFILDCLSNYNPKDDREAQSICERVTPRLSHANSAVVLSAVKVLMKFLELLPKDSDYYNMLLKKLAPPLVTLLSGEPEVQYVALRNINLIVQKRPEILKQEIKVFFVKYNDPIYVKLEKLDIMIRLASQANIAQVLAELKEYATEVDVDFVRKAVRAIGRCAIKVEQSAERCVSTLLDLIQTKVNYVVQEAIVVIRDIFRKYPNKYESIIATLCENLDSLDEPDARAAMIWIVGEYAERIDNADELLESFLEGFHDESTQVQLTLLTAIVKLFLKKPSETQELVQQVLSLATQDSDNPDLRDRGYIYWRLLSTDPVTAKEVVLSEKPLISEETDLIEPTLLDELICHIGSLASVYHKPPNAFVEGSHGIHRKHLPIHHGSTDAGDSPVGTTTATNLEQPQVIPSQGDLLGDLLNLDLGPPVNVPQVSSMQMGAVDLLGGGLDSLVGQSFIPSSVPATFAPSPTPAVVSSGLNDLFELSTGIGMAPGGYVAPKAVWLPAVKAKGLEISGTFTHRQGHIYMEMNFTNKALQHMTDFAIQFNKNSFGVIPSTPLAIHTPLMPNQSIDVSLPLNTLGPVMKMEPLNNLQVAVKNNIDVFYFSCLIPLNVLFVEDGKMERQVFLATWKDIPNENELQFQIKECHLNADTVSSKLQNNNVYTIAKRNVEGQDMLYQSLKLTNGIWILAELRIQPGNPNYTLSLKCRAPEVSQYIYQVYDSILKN
# [12] = yeast V-ATPase proton transport modulators, S. cerevisiae, pHLuorin, HTS validation (AID 504600; in the data active = response above about 15%;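 note: plate controls were DMSO for no effect and reference compound for full effect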); conditions: S. cerevisiae pHLuorin cytosolic pH, at 10 µM, stronger effect = higher value
# [13] = system: anti-desmoglein-3 scFv antibody binding to human DSG3; experiment: inhibitors of anti-DSG3 scFv binding to DSG3, pilot screen, biochemical, validation compound set, bead-based, flow cytometry (AID 588368;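 active = binding below the plate cutoff, the plate median minus 3 SD, with a reading above zero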;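 note: signal is the median channel fluorescence of bead-bound GFP antibody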); conditions: Protein G beads, DSG3-Fc, scFv-GFP binding, at 10 µM, stronger effect = lower value
# [14] = inhibitors of fungal efflux pumps CDR1, CDR2, MDR1, pilot screen, validation compound set, multiplex, phenotypic (AID 588506;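 active = efflux inhibition above 0.42, the validation set average plus 4 SD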;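 note: Nile Red retained in cells so higher fluorescence means more efflux inhibition; 0 = negative control wells and 1 = enniatin B 25 µM full block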); conditions: S. cerevisiae pump-expressing triplex, Nile Red efflux flow cytometry; at 10 µM; stronger effect = higher value; the pumps come from Candida albicans
# [15] = biological target: ATP-binding cassette sub-family B member 6 (Homo sapiens) (UniProt Q9NP58); experiment: ABCB6 transporter inhibitors, pilot screen, K562-ABCB6 cells, flow cytometry, validation set (AID 588550;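 active = inhibition above the screen-wide mean plus 3 SD, about 51%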;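 note: 0% = DMSO wells and 100% = benzethonium chloride 70 µM positive control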); conditions: K562-ABCB6 porphyrin accumulation, 1 h, at 10 µM, stronger effect = higher value
# ATP-binding cassette sub-family B member 6 (Homo sapiens), sequence (Q9NP58 whole entry, looked up): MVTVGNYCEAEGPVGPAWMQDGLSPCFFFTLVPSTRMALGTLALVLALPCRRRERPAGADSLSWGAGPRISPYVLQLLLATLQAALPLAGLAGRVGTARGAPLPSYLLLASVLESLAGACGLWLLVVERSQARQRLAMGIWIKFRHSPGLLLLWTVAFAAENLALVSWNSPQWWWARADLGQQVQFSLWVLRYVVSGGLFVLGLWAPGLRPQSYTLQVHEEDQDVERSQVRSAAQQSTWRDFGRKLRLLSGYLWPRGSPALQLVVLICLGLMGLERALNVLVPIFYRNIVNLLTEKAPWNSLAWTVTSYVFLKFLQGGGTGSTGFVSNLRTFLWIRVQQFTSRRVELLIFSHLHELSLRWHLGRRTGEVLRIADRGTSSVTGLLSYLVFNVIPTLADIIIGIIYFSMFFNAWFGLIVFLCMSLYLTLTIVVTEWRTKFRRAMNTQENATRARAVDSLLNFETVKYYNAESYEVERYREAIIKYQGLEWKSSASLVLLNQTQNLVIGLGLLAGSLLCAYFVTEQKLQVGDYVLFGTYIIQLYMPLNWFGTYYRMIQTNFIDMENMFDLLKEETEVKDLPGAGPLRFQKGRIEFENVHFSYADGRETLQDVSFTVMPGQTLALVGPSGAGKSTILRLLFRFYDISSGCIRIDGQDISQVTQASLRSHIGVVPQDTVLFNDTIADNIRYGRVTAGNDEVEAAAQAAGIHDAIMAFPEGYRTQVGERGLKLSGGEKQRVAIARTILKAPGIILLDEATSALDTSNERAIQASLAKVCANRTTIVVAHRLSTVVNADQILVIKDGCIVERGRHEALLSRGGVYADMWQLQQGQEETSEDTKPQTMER
# [16] = promoters of myeloid differentiation in arrested cells, primary screen, cell-based, GFP/MAC1 double positive, flow cytometry, validation set (AID 588685;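 active = differentiation response of at least 50%, scaled between solvent and reference control, from cells with both markers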;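 note: compound exposure lasts four days before antibody staining and flow analysis; 0% = DMSO wells and 100% = 5 µM fulvestrant positive control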); conditions: ER-HoxA9 marrow cells, stronger effect = higher value, normalized: vehicle 0, fulvestrant 100
Compound,percent of DMSO control GFP [1],GFP response vs DMSO [2],percent response of DMSO control [3],GFP response vs DMSO [4],"GFP response, % of DMSO [5]",double positive events [6],vesicle binding response [6],inhibition [7],superoxide response (% of plate) [8],aptamer binding inhibition [9],response [10],inhibition [11],response [12],binding (% of control) [13],efflux inhibition (fraction of control) [14],inhibition [15],differentiation response [16]
Nc1ccc2nc(Cc3ccccc3)[nH]c2c1,90.2% (inactive),150% (active),108% (inactive),82.5% (inactive),89.4% (inactive),60.5%,192% (inactive),3.55% (inactive),102% (inactive),7% (inactive),10.6% (inactive),-0.76% (inactive),-0.84% (inactive),98% (inactive),0.48 (active),3% (inactive),15.6% (inactive)
O=C1CC(c2ccc(O)cc2)Oc2cc(O)cc(O)c21 (stereo not drawn),107% (inactive),99.3% (inactive),107% (inactive),104% (inactive),110% (inactive),61.7%,238% (inactive),-31.6% (inactive),91.7% (inactive),1% (inactive),-11.3% (inactive),-6.71% (inactive),4.67% (inactive),94.3% (inactive),-0.26 (inactive),9% (inactive),1.22% (inactive)
COc1ccc2c3c([nH]c2c1)C1(NCC3)C(=O)Nc2ccccc21 (stereo not drawn),95.4% (inactive),105% (inactive),89.1% (inactive),103% (inactive),101% (inactive),59.5%,175% (inactive),-15.4% (inactive),97.3% (inactive),0% (inactive),-10.9% (inactive),10.3% (inactive),-0.21% (inactive),97.6% (inactive),0.05 (inactive),-6% (inactive),10.4% (inactive)
O=C(CCC1CCCN(C(=O)c2ccsc2)C1)NCc1ccc(F)c(F)c1 (stereo not drawn),99% (inactive),103% (inactive),94.2% (inactive),103% (inactive),98.9% (inactive),62.4%,183% (inactive),-9.79% (inactive),102% (inactive),-2% (inactive),-9.44% (inactive),-6.99% (inactive),1.61% (inactive),104% (inactive),0.08 (inactive),-8% (inactive),8.06% (inactive)
O=C(CSCc1ccccc1)NCCCN1CCOCC1,97.9% (inactive),106% (inactive),104% (inactive),98% (inactive),107% (inactive),62.4%,197% (inactive),12.3% (inactive),114% (inactive),3% (inactive),-1.38% (inactive),-9.56% (inactive),3.45% (inactive),102% (inactive),0.17 (inactive),15% (inactive),-14.8% (inactive)
C=CCn1c(N2CCCCCC2)nc2c1c(=O)n(C)c(=O)n2C,97.6% (inactive),97.6% (inactive),95.7% (inactive),104% (inactive),114% (inactive),63.5%,220% (inactive),7.4% (inactive),112% (inactive),3% (inactive),-47.3% (inactive),-11.7% (inactive),0.52% (inactive),95.9% (inactive),0.17 (inactive),7% (inactive),-11.9% (inactive)
S=C(NCc1ccccc1)NCc1cccc(CNC(=S)NCc2ccccc2)c1,105% (inactive),98.6% (inactive),93.8% (inactive),108% (inactive),120% (inactive),62.4%,205% (inactive),9.1% (inactive),81.9% (inactive),-2% (inactive),-21.3% (inactive),2.64% (inactive),-2.61% (inactive),100% (inactive),0.33 (inactive),2% (inactive),1.91% (inactive)
O=C1Cc2ccccc2C(c2ccccc2)N1 (stereo not drawn),98.8% (inactive),108% (inactive),101% (inactive),90.1% (inactive),102% (inactive),64.9%,449% (inactive),-19.1% (inactive),112% (inactive),-3% (inactive),-4.45% (inactive),56.3% (active),-7.51% (inactive),95.9% (inactive),0.11 (inactive),9% (inactive),53% (active)
COc1ccc2c(c1OC)C(=O)N1C2SC[C@H]1C(=O)NC1CC(C)(C)NC(C)(C)C1 (stereo partly drawn),99.8% (inactive),133% (inactive),111% (inactive),84.7% (inactive),93.1% (inactive),48.3%,17.2% (active),1.61% (inactive),91.6% (inactive),6% (inactive),3.43% (inactive),39.2% (inactive),-0.76% (inactive),103% (inactive),0.09 (inactive),1% (inactive),30.3% (inactive)
